The campaign covered roughly 310,000 compounds. About 18,000 (5.8%) were called active. Roughly 22% stayed inconclusive and do not appear here. The entries come from a sample that favours actives as a whole. Values without a mark were called inactive. Calls come from the whole dose curve; as a rule, active = well fitted inhibition curve with a large enough effect; inconclusive = small, poorly fitted or top-dose-only effect, or another doubt; inactive = no such curve, though single readings can be large or run the other way.
Assay: Primary qHTS for delayed death inhibitors of the malarial parasite plastid, 48 hour incubation
Details: P. falciparum luciferase growth in erythrocytes; series mostly up to 28.7 µM; activity change, negative = inhibition: at the top concentration
Method in brief: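 First compound was added to culture medium, then infected red cells at 0.1% parasitemia and 2% hematocrit (final). After incubation at 37 C under 5% CO2, luciferase detection reagent was dispensed and light output recorded.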
% is set by controls: 0 for no effect and ±100 for the full control effect; potency is the fitted concentration of half-maximal effect.

SMILES	activity change, negative = inhibition	Potency
CC(=O)NC(=O)c1ccccc1O	-11.5%	–
Cc1ccc(S(=O)(=O)N(C)CC(=O)NCCc2c[nH]c3ccccc23)cc1	0%	–
CC(C)CCn1c(=O)c2c(nc3n2CCCN3Cc2ccccc2)n(C)c1=O	–	9.28 µM (active)
O=C(c1ccc(Cl)c(Cl)c1)N1CCCC1	18.7%	–
O=C(CN(c1cc(C(F)(F)F)ccc1Cl)S(=O)(=O)c1ccccc1)NCc1cccnc1	-14%	–
Cc1cc(C)c(-c2csc(NC(=O)CCCc3nc4ccccc4c(=O)[nH]3)n2)c(C)c1	–	0.131 µM (active)
COc1ccc(Cl)cc1NC(=O)C1CC(=O)N(c2ccc(F)cc2)C1 (centres undefined)	8.24%	–
COc1ccc(NS(=O)(=O)c2cccc3nsnc23)cc1Cl	-4.88%	–
Cn1ccc(NC(=O)Nc2ccc(Cl)cc2)n1	50.8%	–
COc1ccccc1C(=O)Nc1ccnn1C1CCN(C(=O)C(C)(C)C)CC1	-1.89%	–
Nc1nc(NCC(=O)O)nc(N2CCCCCC2)c1[N+](=O)[O-]	41.1%	–
OCC[C@H]1C[C@@H](O)[C@H](O)[C@@]2(OCCc3ccccc32)O1	10%	–
CC(C)c1nnc(NC(=O)CCC(=O)N2CCN(c3cccc(Cl)c3)CC2)s1	6.01%	–
CCNC(=S)Nc1ccc(OC(F)(F)F)cc1	9.67%	–
CCn1nc(C)c(CNC(=O)C2CCC(=O)N(Cc3cccc(F)c3)C2)c1C (centres undefined)	30.1%	–
COc1ccc(/C=C/C2=CC(C)(C)NC(=S)N2)c(OC)c1	–	10.4 µM (active)
N#Cc1ccc(CN2CCN(CC(=O)Nc3ccccc3C(=O)NC3CC3)CC2)cc1	-9.94%	–
CCc1nnc(NC(=O)C2CCN(C(=O)c3ccccc3C)CC2)s1	-2.64%	–
COC(=O)c1cc(NC(=O)c2nn(C)c(=O)c3ccccc23)cc(C(=O)OC)c1	23%	–
Cc1ccc(-c2nn(-c3ccccc3)cc2/C=C2\SC(=S)N(CCCCCC(=O)O)C2=O)o1	–	4.65 µM (active)
Cc1ccc(C(=O)Nc2ccc3c(c2)OCO3)cc1S(=O)(=O)N1CCCCC1	-24.7%	–
O=C(CCCN1C(=O)/C(=C/c2ccco2)SC1=S)Nc1ccccc1	-2.16%	–
CCc1ccc(NC(=O)Cn2nnc(C(=O)NCc3ccc4c(c3)OCO4)c2N)cc1	26.2%	–
CCOc1ccc(S(=O)(=O)N2CCC(C(=O)NCC(=O)Nc3cccc(Cl)c3C)CC2)cc1	-14%	–
Cc1cc(-c2ccc(C)c(S(=O)(=O)Nc3ccc(S(N)(=O)=O)cc3)c2)on1	24.5%	–
O=C1Nc2ccc(Br)cc2/C1=N/N=C/C1=C(N2CCOCC2)C(=C\c2ccccc2)/CC1	-20.2%	–

SMILES	activity change, negative = inhibition	Potency
COc1ccccc1Nc1ncc(C(C)=O)c(C)n1	72.9%	–
CCc1nc(Nc2ccc(NC(C)=O)cc2)c2oc3ccccc3c2n1	-3.92%	–
Cc1cccc(NC(=O)c2cccc(C(F)(F)F)c2)c1	18.1%	–
CCN(CC)CCCNC(=S)N(CCO)Cc1cc2cc3c(cc2[nH]c1=O)OCO3	26.3%	–
CCn1cc(C(=O)NCCCN2CCCCCC2)c(=O)c2cc(S(=O)(=O)N3CCc4ccccc4C3)ccc21	–	5.22 µM (active)
C=CC(COCc1ccccc1)N(Cc1ccccc1)S(=O)(=O)c1ccccc1Br (centres undefined)	–	9.28 µM (active)
CC(C)CCN1CCN=C1N(C)C	37%	–
CC(C)S(=O)(=O)c1csc(NC(=O)Nc2ccc(Cl)cc2)c1Cl	–	5.22 µM (active)
O=C(NCCCc1ccccc1)C(=O)c1c[nH]c2ccccc12	16.7%	–
O=C(Nc1ccc(Br)cn1)c1ccc([N+](=O)[O-])o1	-37.6%	–
O=C(COc1ccc2ccc(=O)oc2c1)NCC(O)c1ccccc1 (centres undefined)	18.9%	–
CCN(CC)S(=O)(=O)c1cc(C(=O)Nc2cc(S(=O)(=O)N3CCOCC3)ccc2N2CCCC2)ccc1F	–	7.38 µM (active)
COCCNC(=O)CSc1nc2sccc2c(=O)n1-c1ccccc1	-7.07%	–
CC1(C)Cc2cccc(OCC(=O)NCc3ccccc3)c2O1	4.57%	–
COc1ccc(N2CCN(C(c3cc4ccc(C)cc4[nH]c3=O)c3nnnn3C3CCCC3)CC2)cc1 (centres undefined)	–	1.85 µM (active)
O=C(CN1CCOCC1)Nc1c(Cl)cc(Cl)cc1Cl	19.4%	–
Nc1ccccc1SC(C[N+](=O)[O-])c1ccccc1 (centres undefined)	–	4.15 µM (active)
COCC1CCN(C(=O)CCc2nnc(C3(c4ccc(Cl)cc4)CCC3)o2)C1 (centres undefined)	-14.5%	–
Cc1ccccc1NC(=O)CCNS(=O)(=O)c1ccc2[nH]c(=O)oc2c1	3.65%	–
COc1cccc(-c2ccc3c(c2)S(=O)(=O)c2cccc(C(=O)O)c2C3=O)c1OC	22.2%	–
COC(=O)c1noc(C)c1-c1ccnn1C(=O)c1ccc(Cl)cc1	37.8%	–
CCn1cc(C(=O)N2CC(C)CC(C)C2)c(=O)c2cc(S(=O)(=O)N3CCCC3)ccc21 (centres undefined)	3.58%	–
COc1ccc(C(=O)Nc2ccccc2C(=O)N2CCN(c3ccccc3)CC2)cc1	-16.5%	–
O=C(CSc1nc(C2CC2)nc2ccccc12)Nc1cccc(O)c1	18.3%	–
CCN1C(=O)[C@H]2[C@@H](c3ccc(-c4ccc(OC)cc4)cc3)N[C@@](Cc3ccccc3)(C(=O)OC)[C@H]2C1=O	–	9.28 µM (active)
O=C(O)c1cc(S(=O)(=O)N(Cc2ccccc2)c2ccccc2)ccc1Cl	0.616%	–

SMILES	activity change, negative = inhibition	Potency
Cc1[nH][nH]c(=O)c1C(c1ccc2c(c1)OCO2)c1c(C)[nH][nH]c1=O	0.59%	–
COc1cc(NC(=O)c2ccc(-c3csc(C)n3)cc2)c(OC)cc1Cl	0%	–
Cc1ccc(CNCc2ccc3c(c2)OCO3)c(C)c1	3.76%	–
COC(=O)Cn1c(O)c(N=NC(=O)OC)c2ccccc21	22.9%	–
CCN1C(=O)[C@H]2[C@@H](c3ccc(-c4ccc(F)cc4)cc3)N[C@@](Cc3ccccc3)(C(=O)OC)[C@H]2C1=O	–	4.65 µM (active)
CN1CCC[C@@H]1CCO[C@](C)(c1ccccc1)c1ccc(Cl)cc1	–	12 µM (active)
Cc1ccc(-n2c(Cc3cccs3)nnc2SCC(=O)OC(C)C)cc1	–	11.7 µM (active)
O=C(NC(=S)NC1CCCCC1)c1ccc(Cl)cc1	-16.1%	–
O=C(CSc1nn(-c2ccc(F)cc2)c(=S)s1)NC1CCS(=O)(=O)C1 (centres undefined)	-19.4%	–
CC(=O)N[C@@H](C)C(=O)N1CCC(n2nccc2NC(=O)CCCc2ccccc2)CC1	-2.41%	–
Cc1ccc(C)c(NC(=O)COC(=O)Cn2c(C)csc2=O)c1	1.84%	–
CC1Cc2ccccc2N1C(=O)c1cc2sccc2n1Cc1ccccc1 (centres undefined)	–	11.7 µM (active)
CCOc1ccc(-c2cc(C)[n+](CCN(CC)CC)c(-c3ccc(OCC)cc3)c2)cc1	–	0.329 µM (active)
CCCCCCC(O)(CCN1CCCCC1)c1ccccc1 (centres undefined)	11.4% [at 0.00184 µM]	–
Cc1nn(CCCC(=O)NCc2ccccc2Cl)c(=O)c2nccn12	-1.54%	–
COc1ccc(Cl)cc1NC(=O)CNc1ccccc1F	-15.1%	–
CCCCNC(=O)c1c[nH]c2ccc(S(=O)(=O)Nc3ccc(OCC)cc3)cc2c1=O	-11.5%	–
COc1cc2c(cc1O)[C@H](Cc1ccc(Oc3cc(C[C@@H]4NCCc5cc(OC)c(O)cc54)ccc3O)cc1)NCC2	–	0.738 µM (active)
CCCCNC(=O)N(O)C1N(/N=C/c2ccc(N(C)C)cc2)C(=S)SC1(C)C (centres undefined)	-2.29% [at 0.00184 µM]	–
O=C(Cc1ccc(Br)cc1)NCCN1CCOCC1	5.97% [at 0.00184 µM]	–
CCCCN(C(=O)c1ccc(C)o1)c1c(N)n(CCCC)c(=O)[nH]c1=O	29.6%	–
CN(C)CC/C=C1\c2ccccc2CSc2ccccc21	–	10.4 µM (active)
CCOC(=O)C1=C(CC)Nc2ccccc2N=C1N	10.7%	–
COc1ccc(C2=NN(C(C)=O)C(c3ccccc3)C2)cc1 (centres undefined)	23%	–
COc1ccc(OCC(=O)NCCS(=O)(=O)N2CCN(c3ccc(F)cc3)CC2)cc1	-0.428%	–
CCCN1CCN(C(=O)CCCNC(=O)c2ccc(Cl)cc2)CC1	-0.322%	–

SMILES	activity change, negative = inhibition	Potency
CC(=O)COc1ccc2c(-c3ccccc3)cc(=O)oc2c1	34.8%	–
Cc1cccn2c(=O)c(/C=C3\SC(=S)N(CC(C)C)C3=O)c(NCCCOC(C)C)nc12	4.14%	–
Cc1ccccc1-n1nc(SCC(=O)O)sc1=S	6.96%	–
CC1CCCC(C)N1C(=O)CSc1nnnn1C1CCCC1 (centres undefined)	27.6%	–
O=S(=O)(c1ccc(-c2ccno2)s1)N1CCCCC1	3.71%	–
Cc1ccc(CNS(=O)(=O)c2ccc3c(c2)N(C)CCO3)cc1	30.2%	–
COc1ccc(C(=O)CN(C(=O)c2ccc(Cl)cc2)N2C(=O)c3ccccc3C2=O)cc1	-2.1%	–
COc1ccc(S(=O)(=O)N2CCN(CC(=O)NCC3(N4CCOCC4)CCCCC3)CC2)cc1	–	9.28 µM (active)
Cn1c(-c2ccc(F)cc2)cnc1SCC(=O)NCc1ccco1	-15.9%	–
S=C(Nc1ccc(Cl)cc1Cl)N1CCCC1	54.8%	–
CCCN(CC(=O)Nc1ccccc1C)C(=O)c1ccc2[nH]c3c(c2c1)CC(C)CC3 (centres undefined)	–	10.4 µM (active)
CCC(=O)Nc1nc(C)c(C(=O)Nc2cccc(Cl)c2)s1	-17%	–
Cc1csc(NC(=O)CSc2nc(=O)n(CCCN(C)C)c3c2CCC3)n1	11.7%	–
O=C(CC(n1cncn1)C(Cl)(Cl)Cl)c1ccc([N+](=O)[O-])cc1 (centres undefined)	-32.2% [at 0.00184 µM]	–
O=C(O)c1ccc(S(=O)(=O)N2CCOCC2)o1	23.6%	–
CCC(=O)Nc1ccc2nc(C)n(Cc3ccccc3Cl)c(=O)c2c1	–	13.1 µM (active)
Cc1ccc(CSCC2Nc3ccc(C(=O)N4CCN(c5ccc(F)cc5)CC4)cc3NC2=O)cc1 (centres undefined)	1.58%	–
CSc1ncccc1C(=O)NCc1ccccc1Cl	14.7%	–
CN(C(=O)COC(=O)Cn1cnc2c1c(=O)n(C)c(=O)n2C)C1(C#N)CCCCC1	22.8%	–
COCCNc1nnc(SCC(=O)NNC(=O)c2ccco2)s1	-15%	–
CC(C)CCN(C(=O)c1csnn1)C(C(=O)NC1CCCC1)c1ccccc1 (centres undefined)	5.81%	–
O=C(CCN1C(=O)[C@H]2CC=CC[C@H]2C1=O)NCc1nc(-c2ccccc2)no1	14.4%	–
O=C(Cc1ccccc1)Nc1cccc(NC(=O)c2ccccc2)c1	312%	–
CS(=O)(=O)c1ccc(C(=O)OCC(=O)NNC(=O)COc2ccc(Cl)cc2)cc1	11.1%	–
COc1ccc(S(=O)(=O)N2CCN(C)CC2)c(C)c1	0.0519%	–
O=C(Cn1nnc(-c2ccc3c(c2)OCO3)n1)NCc1ccco1	39.3%	–
